# The list is not random: actives were taken first. Their share in the collection is about 3.5%.
# MITF inh: human MITF inhibition, primary screen | AlphaScreen MITF homodimerization, bead proximity signal | inhibition, % at 2.6 µM | 0.91% of 650,000 active; in the data active = inhibition above about 50%;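 also: 0% = vehicle wells with protein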
# TEAD-YAP inh: TEAD-YAP interaction inhibition | HEK-TIYL cells, TEAD-Gal4/YAP UAS-luciferase luminescence | inhibition, % at 9.12 µM | 1.4% of 640,000 active | AID 1259422; in the data active = inhibition above about 32%;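 also: 0% = median of test compound wells and 100% = reference inhibitor wells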
# FBW7 act: activators of human E3 ligase FBW7; AlphaScreen FBW7–phospho-cyclin E peptide binding, activator screen; 0.13% of 650,000 active; Q969H0; normalized activity (activation), % at 26.1 µM; in the data active = normalized activity above about 1.9%;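 also: purified mutant Fbw7 with reduced substrate affinity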
# Target sequence (Q969H0 whole entry, looked up): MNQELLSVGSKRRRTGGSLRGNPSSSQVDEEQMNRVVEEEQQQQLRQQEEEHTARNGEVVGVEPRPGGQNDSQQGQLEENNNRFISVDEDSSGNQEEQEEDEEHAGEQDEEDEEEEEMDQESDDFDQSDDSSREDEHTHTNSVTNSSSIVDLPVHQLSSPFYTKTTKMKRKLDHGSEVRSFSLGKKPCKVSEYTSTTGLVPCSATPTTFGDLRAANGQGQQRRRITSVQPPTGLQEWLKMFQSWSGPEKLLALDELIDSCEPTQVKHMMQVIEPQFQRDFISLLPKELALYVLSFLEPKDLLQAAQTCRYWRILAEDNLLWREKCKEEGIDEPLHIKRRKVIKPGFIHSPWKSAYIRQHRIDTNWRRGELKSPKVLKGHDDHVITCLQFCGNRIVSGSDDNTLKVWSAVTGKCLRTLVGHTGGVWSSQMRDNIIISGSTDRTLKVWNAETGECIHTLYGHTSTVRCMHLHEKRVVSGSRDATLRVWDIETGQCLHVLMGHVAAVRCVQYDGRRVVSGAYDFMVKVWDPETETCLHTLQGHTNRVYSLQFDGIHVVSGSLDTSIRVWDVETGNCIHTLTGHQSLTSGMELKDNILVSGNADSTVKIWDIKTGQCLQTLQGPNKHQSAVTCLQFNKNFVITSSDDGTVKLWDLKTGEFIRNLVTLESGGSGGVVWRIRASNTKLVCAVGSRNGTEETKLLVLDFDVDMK
# GPR151 activ: activators of human GPR151; Q8TDV0; PathHunter beta-arrestin GPR151 cells, luminescence; activation, % at 11.2 µM; 1% of 650,000 active; AID 1508602; in the data active = activation above about 4.9%;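 also: 0% = median of compound wells and 100% = cells with positive control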
# GPR151 confirm: human GPR151 activation, confirmation screen; shares compounds with GPR151 activ; GPR151 PathHunter beta-arrestin cells, luminescence, 90 min; % of EA-reagent control over plate median; activation, % at 11.2 µM; 6,700 tested, under 10 active; AID 1508609;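 active = mean percent activation across replicates above the confirmation screen cutoff of 4.91%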
# GPR119 counter: counter-screen for GPR151 activators: effect on human GPR119; shares compounds with GPR151 activ; GPR119 PathHunter beta-arrestin cells, luminescence, 90 min; 0 = compound-well median, 100 = enzyme-acceptor control; activation, % at 11.2 µM; 0.3% of 6,700 active;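 active = mean percent activation in the counterscreen above 29.09%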;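 also: counterscreen on off-target GPR119 to flag nonselective hits from the GPR151 activator screen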
# An asterisk follows results filed as active; x = no result shown; ! = a repeat was not active.
SMILES,MITF inh,TEAD-YAP inh,FBW7 act,GPR151 activ,GPR151 confirm,GPR119 counter
N#C/C(=C(/O)COC(=O)c1cc(=O)c2ccccc2o1)c1nc2ccccc2[nH]1,-8,-2,0,0,x,x
CCn1ccnc1CN(C)Cc1ccc(OCC(O)CN2CCc3ccccc3C2)cc1 (stereo not drawn),0,4,0,10*,0,-16
CCOC(=O)C1=C(N)n2c(s/c(=C/c3ccccc3)c2=O)=C(C(=O)OCC)C1c1ccccc1 (stereo not drawn),-6,-9,0,-2,x,x
O=C(CC(O)(C(F)(F)F)C(F)(F)F)Nc1ccccc1Br,10,-8,1,0,x,x
CC(C)(C)CN1CCc2nnc(CNC(=O)c3cccc(F)c3)n2CC1,5,9,0,1,x,x
COc1ccc(-c2noc(COc3ccc4c(c3)OCO4)n2)cc1,9,3,1,5.1*,0,-1
Cc1cc2ncn(-c3ncnc4sc5c(c34)CCCC5)c2cc1C,5,-22,1,4.9*,2,13
O=C(Cn1ncc2ccsc2c1=O)NCCc1ccc(Cl)cc1,6,3,0,2,x,x
COc1cccc(/C(C)=N/N2CCN(Cc3cccc4ccccc34)CC2)c1,2,8,0,-1,x,x
Cc1cc(C)nc(SCC(=O)Nc2ncc3c(n2)CC(C)(C)CC3=O)n1,6,8,0,5.6*,1,13
COc1ccc(/C(C)=N/Nc2ccc(Cl)c(C(=O)O)c2)cc1OC,-3,-69,0,0,x,x
COC(=O)c1ccc(N2N=C(C)/C(=C/c3ccc(C)s3)C2=O)cc1,-3,2,0,0,x,x
Cc1cccc(-c2nc(CCNS(=O)(=O)c3ccccc3)cs2)c1,5,-5,0,0,x,x
CCOC(=O)c1ccccc1NC(=O)CC(C)CC(=O)O (stereo not drawn),5,-6,0,5.9*,1,5
COC(=O)c1cc(S(=O)(=O)N2CCC(C)CC2)ccc1F,18,7,1,12*,1,-4
COc1ccc(NC(=O)C2CCC(C(=O)Nc3ccc(OC)cc3)CC2)cc1 (stereo not drawn),19,-1,0,0,x,x
O=C(NCc1cccc(C(F)(F)F)c1)c1cccc(Nc2nccc3ccccc23)n1,2,2,0,5.5*,0,6
COc1ccc(-n2c(-c3cccc([N+](=O)[O-])c3)n[nH]c2=S)cc1,2,-2,0,1,x,x
Cc1ccc(C)c(NC(=O)CSc2nc(-c3ccccc3C)ns2)c1,7,9,0,2,x,x
COc1cc(NC(=O)c2ccccc2Cl)ccc1NC(=O)C(C)C,17,-16,0,10*,0,-5
CCNC(=S)Nc1ccc(Cl)c(S(=O)(=O)N2CCOCC2)c1,12,-2,0,6.6*,-1,-7
Oc1ccc(-c2cnn3c(NCc4ccc(F)cc4)ccnc23)cc1,6,-26,0,6.5*,1,2
CNC(=O)CSc1nnc(-c2cccnc2)n1CCc1ccccc1,-8,-3,0,0,x,x
COc1ccc(S(=O)(=O)N(CC(=O)O)c2ccc(Cl)cc2)cc1,7,3,0,5.6*,-1,-15
COc1ccc(/C=C2/N=C(SCC(=O)c3ccccc3)N(c3ccccc3)C2=O)cc1,6,1,0,1,x,x
SMILES,MITF inh,TEAD-YAP inh,FBW7 act,GPR151 activ,GPR151 confirm,GPR119 counter
CC1(C)C(=O)NC2CCCCC2N1C(=O)CCl (stereo not drawn),10,9,1,5.3*,0,-2
CS(=O)(=O)N(CC(=O)N1CCCC1)c1ccc2c(c1)OCCO2,6,9,0,9.5*,-1,-10
CCCCCOc1ccc(C(=O)Nc2c(C(N)=O)oc3ccccc23)cc1,6,1,0,4.9*,2,0
COc1ccc(CNc2nc(-c3cccnc3)nn2C(=O)c2ccccc2Cl)cc1,8,2,0,-1,x,x
Cc1cccc(C(C)C)c1NC(=O)CCS(=O)(=O)c1ccc2c(c1)SCC(=O)N2,4,1,0,5.5*,0,6
O=c1c2ccccc2ncn1CCCOc1ccccc1[N+](=O)[O-],1,-85,0,4.9*,1,-2
Cc1cccnc1CN1CCN(Cc2ncccc2C)CC1,-9,-3,0,0,x,x
CCOc1ccccc1CNc1sc2c(c1C(=O)Nc1ccc(OC)cc1)CCC2,-2,6,0,2,x,x
O=C(CSc1nc(O)cc(=O)[nH]1)NC(c1ccccc1)c1ccccc1,12,6,0,0,x,x
C/C(=C\c1ccccc1)C(=O)NCCc1ccccc1,-5,-13,0,15*,1,-7
CCOc1ccc(NC(=O)CNC(=O)C2CCCCC2)cc1,6,-1,0,2,x,x
COc1ccc(Nc2nc(N)nc(CN3C(=O)c4ccccc4C3=O)n2)cc1,3,0,0,6.9*,0,-2
COc1c2occc2c(OC)c2c(=O)cc(C(F)(F)C(F)(F)F)oc12,10,6,0,5.3*,0,5
Cc1ccc(N2C(=O)CN(S(C)(=O)=O)CC2(C)C(=O)NC2CCCCC2)cc1C (stereo not drawn),3,1,0,5.1*,1,-9
COc1cc(-c2cnc3c(NCc4ccncc4)nccn23)cc(OC)c1OC,-1,-8,0,0,x,x
Cc1nc(SCC(=O)NC(=O)NCc2ccco2)c2c(-c3cccs3)csc2n1,11,2,0,5.0*,1,4
O=C(CSc1nnc2ncccn12)N1CCN(C(=O)c2ccco2)CC1,5,-13,0,2,x,x
CN1CCN(C(=O)/C=C/c2c(Cl)cccc2Cl)CC1,6,3,0,7.2*,0,5
NC(=O)c1cc2cc(Cl)ccc2oc1=Nc1ccccc1,6,7,0,5.8*,0,-3
COCCNc1oc(-c2ccccc2)nc1S(=O)(=O)c1ccc(Cl)cc1,4,-2,-1,-1,x,x
O=C(CN1CCN(Cc2nc(-c3ccccc3)cs2)CC1)NCc1ccco1,3,-11,0,0,x,x
COc1ccc(C2=N/C(=C/c3ccc(OC)c(OC)c3)C(=O)O2)cc1Br,-9,-5,0,1,x,x
CCOC(=O)c1c(NC(=O)c2ccccc2Cl)sc2c1CC(C)(C)NC2(C)C,-3,-16,0,2,x,x
Clc1ccc(Nc2nc(N/N=C/c3ccccc3)nc(N3CCOCC3)n2)cc1,13,-18,0,0,x,x
CC(=O)N1CCc2c(sc(NC(=O)c3cc(Cl)sc3Cl)c2C#N)C1,-7,13,1,1,x,x
O=C(O)c1ccc(Oc2ccc(N3C(=O)c4ccc(Oc5ccc([N+](=O)[O-])cc5)cc4C3=O)cc2)cc1,1,-5,0,1,x,x
COc1ccc(-c2nnc3ccc(SCc4ccccc4)nn23)cc1OC,-3,-8,0,5.6*,0,3
CCOc1ccccc1CNCCNC(=O)c1nonc1N,7,7,0,6.3*,0,-6
